From PubChem BioAssay (NCI)
About 83,000 compounds went through this panel and 20% of them were active in at least one assay; those are over-represented in the sample as a whole.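 Method: cells in 96-well plates; compound added at one concentration; 48 h incubation; percent growth measured; values under 10 scored active.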 Unmarked numbers belong to inactive results. The source made the active and inactive calls.

Tested on: SR leukemia
Experiment: NCI-60 one-dose screen, 48 h (100 = growth as untreated, 0 = no growth, -100 = all killed)
Settings: 10 µM unless noted

Compound | growth
CNC(=O)c1cc(Oc2ccc3nc(NC(=O)Nc4ccc(F)cc4F)sc3c2)ccn1 | 80.4%
CCOC(=O)c1c2c(n3ccc(NC(=O)CCN4CCCC4)cc13)C(=O)c1ncccc1C2=O | -20.2% (active)
CNC(=O)c1cc(Oc2ccc3nc(NC(=O)c4cc(C(F)(F)F)cc(C(F)(F)F)c4)sc3c2)ccn1 | 12.5%
CC(=O)CC(=O)c1ccccc1.[Cu+2] | 51.8%
O=c1c2cccc3c(N4CCOCC4)ccc(c32)c2nc3ccccc3n12 | 83.7%
CN(C)C(=O)OCc1ccc2c(Cl)cc(Cl)c(O)c2n1 | 34.3%
COc1ccc(-c2ccc(-c3ccc(C(=N)N)nc3)s2)cc1 | 0.29% (active)
CN1CCN(c2ccc(Nc3ncc4[nH]c(=O)n(Cc5ccccc5N)c4n3)cc2)CC1 | 91%
NC(=N\N=C/c1ccc(Cl)cc1Cl)/C(N)=N\N=C/c1ccc(Cl)cc1Cl | 51.1%
C=C1C(=O)O[C@H]2[C@H]1CC/C(COC(=O)NCc1ccc(Cn3c(=O)sn(CCCC)c3=O)cc1)=C\CC[C@@]1(C)O[C@@H]21 | 17.2%
FC(F)(F)c1cccc(-c2nnn(Cc3cc(-c4cccc(Cl)c4)no3)n2)c1 | 96.2%
O=C(c1ccc(F)cc1)C1CCN(CCn2c(=O)[nH]c3ccccc3c2=O)CC1 | 99.9%
Cc1ccc(C2(C)NC(=O)N(CC(=O)Nc3cccc(C)c3)C2=O)cc1 (centres undefined) | -22.7% (active)
COc1ccc(C(=O)C2OC3=C(C(=O)CC(C)(C)C3)C2c2cccc(Oc3ccccc3)c2)cc1 (centres undefined) | 71.2%
